PubChem BioAssay AID1117319 (Southern Research Institute, 2015)
The campaign covered roughly 260,000 compounds. About 1,500 (0.58%) were called active. Inconclusive results (about 5%) are left out.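 Rule for the calls: active = inhibition above a set limit at one or more doses, reproduced on every date tested; inconclusive = results disagree between test dates, or hit never tested in dose response; inactive = the rest.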 Not all results are given here. Measured potencies and affinities stand elsewhere.

Target: Virion infectivity factor (Human immunodeficiency virus type 1 group M subtype B (isolate BH10)) + Virion infectivity factor (Human immunodeficiency virus type 1 group M subtype B (isolate BRU/LAI)) + Virion infectivity factor (Human immunodeficiency virus type 1 group M subtype B (isolate PCV12)) + Virion infectivity factor (Human immunodeficiency virus type 1 group M subtype B (isolate HXB2)) + DNA dC->dU-editing enzyme APOBEC-3G (Homo sapiens) (UniProt P69720+P69721+P69722+P69723+Q9HC16)
Test: HIV-1 Vif–A3G interaction blockers – biochemical, TR-FRET, GST-Vif 1-94, biotin-A3G peptide, dose response retest, primary screen (AID 1117319);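 note: Vif residues 1-94 fused to GST binding biotinylated APOBEC3G peptide 110-148; 0% = full assay without inhibitor and 100% = GST in place of GST-Vif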
Conditions: TR-FRET GST-Vif / biotin-A3G peptide binding; stronger effect = higher value

inhibition, inactive:
O=C(c1cc2c(s1)-c1ccccc1OC2)N1CCN(c2ccccn2)CC1 -16.4%
CCOc1cc(C(=O)OCC(=O)Nc2cc(C)on2)cc(OCC)c1OCC -2.84%
Clc1ccc(OCc2nn3c(-c4ccco4)nnc3s2)cc1 2%
Clc1ccc(OCc2nn3c(-c4ccccc4)nnc3s2)c(Cl)c1 -0.95%
COc1ccc(CN(C)C2CCCCC2)c(C)c1C -2.5%
COc1ccccc1NC(=O)CSc1nnc(CC(=O)Nc2ccccc2C)n1C -12.1%
CCOc1cccc(N2C(=O)CC(N3CCN(c4nc5ccccc5s4)CC3)C2=O)c1 (stereo unspecified) -1.33%
Clc1cccc(/C=N\Nc2nccs2)c1 -1.1%
O=C(N/N=C/c1ccc(O)c([N+](=O)[O-])c1)c1ccncc1 -22.5%
COc1ccc(C(=O)NCc2ccncc2)cc1OC 24.8%
O=C(O)c1cc(N=Nc2c(O)[nH]c3ccc([N+](=O)[O-])cc23)ccc1Cl 10%
Cc1onc(-c2c(Cl)cccc2Cl)c1NC(=O)NNc1c(Cl)cncc1Cl -3.28%
CCOC=C1SC(=S)N(c2ccccc2OC)C1=O -1.46%
COc1ccccc1NC(=S)N1CCCCCC1 -0.41%
CCc1ccc(CCC(=O)Nc2ccc(S(N)(=O)=O)cc2)o1 68.2%
CC(=O)Nc1ccc(NC(=O)CCc2ccc(C)o2)cc1 3.07%
O=C(COC(=O)COc1cccc(Br)c1)NCc1ccc2c(c1)OCO2 -4.12%
CCOc1ncccc1C(=O)OCC(=O)c1c(N)n(C)c(=O)n(C)c1=O -0.62%
CCN(CC(=O)Nc1c(F)cccc1F)C(=O)c1c(-c2ccccc2Cl)noc1C 10.1%
C=CCn1c(COc2ccc(Cl)cc2)nnc1SCc1ccc(C#N)cc1 -5.86%
Cc1[nH]c2ccccc2c1-c1nc2ccccc2[nH]1 24.1%
CCc1c(C)[nH]c2ccccc2c1=O 22.4%
CCOc1ccc(CCNC(=O)CS(=O)Cc2nc(-c3ccc(C)cc3)oc2C)cc1 (stereo unspecified) 5.23%
COc1ccc(N2CCN(Cc3cc(=O)oc4cc(C)c(Cl)c(C)c34)CC2)cc1 4.75%
O=C(NCCc1ccccc1)C1CCN(S(=O)(=O)c2cccc3nonc23)CC1 -0.8%
O=C(NCCN1CCN(c2ccccc2)CC1)C1CCN(S(=O)(=O)c2cccc3nsnc23)CC1 -4.91%
Cc1cc(=O)[nH]c(SCCCOc2ccccc2Cl)n1 -1.03%
CCSc1n[nH]c2nc3c(c(=O)n12)C1(CCCCC1)Cc1ccccc1-3 -15.1%
CCN(CC)C(=O)CSc1nnc(-c2ccccn2)n1-c1ccccc1OC -5.38%
Oc1c(Br)cc(Cl)cc1C=Nc1ccc(N2CCOCC2)cc1 29.3%
O=[N+]([O-])c1cc(Cc2ccccc2)cc(C=Nc2ccc(N3CCOCC3)cc2)c1O 23.6%
COc1cccc(C(=O)Nc2ccc(NC(=O)c3ccco3)c(Cl)c2)c1 -3.2%
Cc1ccc(-c2cc(C(F)(F)F)n3nc(C(=O)Nc4ccon4)cc3n2)cc1C 10.8%
COc1ccc(/C=N/NC(=O)Cn2ccnc2C)cc1OC -2.05%
Cc1nccn1CC(=O)N/N=C/c1cccc(O)c1 2.96%
CNC(=O)C(=O)N/N=C/c1ccc(Br)cc1 17.2%
COc1ccc(NC(=O)COc2ccccc2Cl)cc1S(=O)(=O)N1CCCCC1 11.7%
O=C(CNS(=O)(=O)c1ccccc1Br)OCC(=O)N1CCc2ccccc21 4.27%
Cc1onc(-c2c(F)cccc2Cl)c1C(=O)N1CCOC12CCCCC2 -10.5%
Nc1ccc(S(=O)(=O)c2cccc(N)c2)cc1 0.36%
Nc1ccc(S(=O)(=O)c2ccc(N)cc2)cc1 -4.69%
COc1ccc(-c2csc3nc(C)nc(N4CCN(C(C)=O)CC4)c23)cc1OC -6.79%
COc1cc(S(=O)(=O)NC2CCCCC2)ccc1F -3.56%
COc1ccc(C2c3c(-c4ccccc4O)n[nH]c3C(=O)N2Cc2ccco2)cc1OC (stereo unspecified) -4.89%
CC(C)[C@@H]1N[C@]2(C(=O)Nc3ccccc32)[C@@H]2C(=O)N(c3cccc(C(F)(F)F)c3)C(=O)[C@@H]21 7.45%
NC(=O)C[C@@H]1N[C@]2(C(=O)Nc3ccccc32)[C@@H]2C(=O)N(C3CCCCC3)C(=O)[C@H]12 6.65%
C=CCNC(=S)N/N=C/c1ccc(N(CC)Cc2ccccc2)cc1 -8.07%
CCOC(=O)c1cc(-c2cccc(C(F)(F)F)c2)nc2nc(SC)[nH]c(=O)c12 -8.37%
O=C(Nc1ccnn1C1CCN(Cc2ccc(C#CCCO)cc2)CC1)c1cccc(F)c1 4.84%
CCS(=O)(=O)Nc1ccc(NC(C)=O)cc1 10.1%
CNC(=O)CSc1nnc(-c2ccccc2)n1C -0.87%
Cc1oc(-c2cccc(Cl)c2)nc1CN1CCC(C(=O)N2CCN(c3ccccn3)CC2)CC1 6.2%
CCc1ccc(-c2nc(CN3CCC(C(=O)N4CCN(c5ccccn5)CC4)CC3)c(C)o2)cc1 -7.35%
CCOc1ccc2nc(NC(=O)C3CCCN(S(=O)(=O)c4c(C)noc4C)C3)sc2c1 (stereo unspecified) -3.03%
Cc1cc(C(c2ccc(O)cc2)c2cc(C)c(O)cc2C)c(C)cc1O 1.89%
Cc1cc(NC(=O)c2ccc(Cl)cc2)c(C)cc1O -1.13%
CCOC(=O)c1c(S(=O)(=O)NCC2CCN(Cc3cccc(F)c3)CC2)c(C)n(C)c1C -4.42%
O=C(CCN1C(=O)S/C(=C\c2cccs2)C1=O)NC1=NCCS1 25.6%
O=C(CCN1C(=O)/C(=C/c2ccccc2Cl)SC1=S)NC1=NCCS1 9.65%
CCC1(c2ccc(F)cc2)NC(=O)N(CC(=O)NCc2ccc(C)cc2)C1=O (stereo unspecified) -8.4%
COc1cccc(C(=O)N2CCN(C(=O)Cc3ccccc3)CC2)c1 -2.27%
CC1=NN(c2ccccc2)C(=O)/C1=C\c1cc(C)n(C)c1C 6.69%
O=C(Cn1cnc2c(nnn2Cc2ccccc2)c1=O)NCc1ccco1 -2%
Cc1ccc(Cn2nnc3c(=O)n(CC(=O)NCc4ccco4)cnc32)cc1 16.3%
NS(=O)(=O)c1ccc(N/N=C/c2ccc(O)cc2O)c([N+](=O)[O-])c1 -13.8%
CC(O)CNc1ccc([N+](=O)[O-])cc1S(=O)(=O)N1CCOCC1 (stereo unspecified) 6.02%
O=[N+]([O-])c1ccc(NCCCO)c(S(=O)(=O)N2CCOCC2)c1 -0.32%
NS(=O)(=O)c1ccc(N/N=C/c2ccccc2C(=O)O)c([N+](=O)[O-])c1 -3.72%
O=C(CCNS(=O)(=O)c1ccc(Br)cc1)N1CCN(c2ccccc2O)CC1 0.32%
Cc1ccc(OCCOCCN2CCN(C)CC2)c([N+](=O)[O-])c1 6.13%
CCOC(=O)C1CCN(c2c(NCc3ccc(C(=O)NC4CCCC4)cc3)c(=O)c2=O)CC1 0.11%
COc1ccc(Cc2c(O)nc(SCC(=O)N3CCCCCC3)[nH]c2=O)cc1 -4.82%
O=C(/C=C/c1cccs1)Nc1cccc(NC(=O)/C=C/c2cccs2)n1 13.7%
Cc1cccc(NC(=O)/C=C/c2cccs2)n1 4.61%
Cc1nn(-c2ccc(Cl)cn2)c2c1C(=O)CC(C)(C)C2Br (stereo unspecified) -0.39%
CO[C@@]12[C@@H]3N[C@@H]3CN1C1=C(C(=O)C(N)=C(C)C1=O)[C@@H]2COC(N)=O 5.83%
[O-][n+]1c2ccc3nonc3c2nn1-c1ccccc1Cl -0.31%
O=C(CSc1ccc(-c2ccccn2)nn1)Nc1nccs1 -5.9%
CCOCCCNC(=O)c1cccc(NC(=O)C2=C(C)OCCS2)c1 -0.24%
COc1ccc([N+](=O)[O-])cc1NC(=O)COC(=O)Cc1cc(OC)c(OC)c(OC)c1 -5.64%
COc1cc(CC(=O)OCC(=O)Nc2ccc([N+](=O)[O-])cc2)cc(OC)c1OC 31.8%
Cc1csc(SCC(=O)NC2CCS(=O)(=O)C2)n1 (stereo unspecified) -3.32%
COc1cccc(NC(=O)CN2C(=O)COc3ccc(S(=O)(=O)N4CCOCC4)cc32)c1 0%
CCOC(=O)c1cccc(NC(=O)c2ccc(-n3cnnn3)cc2)c1 -5.14%
CC(=O)c1ccc(NC(=O)c2ccc(-n3cnnn3)cc2)cc1 -12.9%
COc1ccc(NC(=O)CCc2ccccc2)cc1S(=O)(=O)N1CCCCC1 2.14%
O=C(Nc1nc2ccccc2s1)c1ccc2c(c1)S(=O)(=O)c1ccccc1C2=O 28.5%
O=C(c1ccc(Br)o1)N1CCN(C/C=C/c2ccccc2)CC1 2.12%
C/C(=N\NC(=S)NCc1ccccc1)c1ccc(C(C)(C)C)cc1 9.19%
C/C(CCC(=O)O)=N/Nc1ccc([N+](=O)[O-])cc1[N+](=O)[O-] 5.85%
CN1CCN(C2=C(Cl)C(=O)N(Cc3ccccc3)C2=O)CC1 14.1%
O=C1C(Cl)=C(NCCCN2CCOCC2)C(=O)c2ccccc21 3.39%
CN1CCN(C2=C(NS(=O)(=O)c3ccccc3)C(=O)c3ccccc3C2=O)CC1 -3.21%
NC(=O)C1CCN(C2=C(NS(=O)(=O)c3ccc(Cl)cc3)C(=O)c3ccccc3C2=O)CC1 10.6%
CC(C)NC1=C(Cl)C(=O)c2ccccc2C1=O 2.61%
NC(=O)C1CCN(C2OC(=O)c3ccccc32)CC1 (stereo unspecified) -1.56%
